Source: PubChem (several laboratories)
Compounds with a hit are over-represented: about 3% of the library has one in this group of screens.
KKLEB tox: CF airway cell cytotoxicity counter-screen | KKLEB CF airway cells viability, ATPlite luminescence, overnight; stronger effect = lower value; cells stimulated with P. aeruginosa culture filtrate | 0.36% of 360,000 active | AID 602141 | activity change (cytotoxicity), % at 5 µM;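 active means corrected activity change at or below -50% at 5 µM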
HIF-2a block: HIF-2a inhibition. 786-0 RCC cells HIF-2a reporter, luciferase luminescence, overnight. inhibition, % at 18.8 µM. 0.72% of 360,000 active. AID 624352;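 active means inhibition of the luminescence signal of 40% or more relative to plate controls, in a single-dose primary screen at 18.75 µM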
TRPM1 prom inh: inhibitors of MITF-driven TRPM1 promoter in melanoma cells. SK-MEL-5 TRPM1 promoter luciferase, 24 h. inhibition, % at 12.5 µM. 0.83% of 330,000 active. AID 488899;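 active means mean inhibition across replicates of 60% or more, whatever share of single replicates reaches that level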
CF NFkB inh: cystic fibrosis NF-kB activation inhibition | KKLEB NF-kB-GFP reporter, PAF-induced, GFP fluorescence overnight | inhibition, % at 5 µM | 0.86% of 360,000 active | AID 588850;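 active means at least 50% inhibition at 5 µM, scaled per plate between neutral and stimulator controls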;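 further: PAF is a Pseudomonas aeruginosa culture filtrate used as stimulus; plate controls were PAF-stimulated DMSO wells for no effect and unstimulated DMSO wells for full effect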
EBV LMP1 NFkB: reduces LMP1-driven NF-kappaB luciferase signal. 0.69% of 350,000 active. LMP1-induced NF-kappaB luciferase reporter cells, luminescence. AID 504558. inhibition, % at 12.5 µM; in the data active means inhibition above about 41%;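 further: 0% = neutral control wells and 100% = reference inhibitor control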
Peg3 promoter: Peg3 promoter activity inhibition. HeLa PEG-Prom luciferase reporter, luminescence, overnight. inhibition, % at 20 µM. 1.7% of 360,000 active;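 active means inhibition of at least 50% at 20 µM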
Numbers without * were called inactive; . = no result given.

SMILES | KKLEB tox | HIF-2a block | TRPM1 prom inh | CF NFkB inh | EBV LMP1 NFkB | Peg3 promoter
O=C1C=CC(=O)c2c(O)c(N3CCN(CCO)CC3)c(Cl)c(O)c21 | 15 | 90* | 99* | -23 | 72* | 102*
CC1=C(C#N)C(=O)NC(=O)/C1=C/c1ccc(-c2ccc(S(N)(=O)=O)cc2)o1 | -10 | 19 | 5 | 2 | 4 | 6
Nc1ccc2c(c1)C(O)c1cccc(C(=O)O)c1-2 (stereo not drawn) | -1 | 8 | -1 | -7 | -4 | 5
CCCCCCCC(=O)OCC(=O)[C@@]1(O)CC[C@H]2[C@@H]3CCC4=CC(=O)CC[C@]4(C)[C@H]3[C@@H](O)C[C@@]21C | 41 | 26 | -11 | 61* | 3 | -6
CN(C)CCCNc1ncnc2sc(-c3ccccc3)cc12 | 4 | 1 | -34 | -21 | -16 | 71*
COCCN1C(=O)CCC1(C)C(=O)Nc1ccc2c(c1)OCCO2 (stereo not drawn) | -7 | 8 | . | -2 | . | 5
CC1(C(=O)Nc2ccc3c(c2)OCCO3)CSCC(=O)N1Cc1ccco1 (stereo not drawn) | . | -37 | . | . | . | .
N#Cc1nc(-c2ccc(OCc3ccc(Cl)cc3)cc2)oc1N1CCOCC1 | -7 | -48 | 22 | -5 | 4 | 56*
OC[C@@H]1CN(Cc2ccc3c(c2)OCO3)C[C@H](n2cnc3c(N4CCN(c5ccccc5)CC4)ncnc32)O1 | 5 | 1 | . | 16 | . | 12
CC(=O)Nc1ccc2cnn(C(C)=O)c2c1 | 4 | -18 | . | -31 | 1 | -10
CC1(C(=O)Nc2ccc(Cl)c(Cl)c2)CCN1C(=O)Cc1ccc(-c2ccccc2)cc1 (stereo not drawn) | -18 | 10 | . | 9 | . | 19
CCCS(=O)(=O)c1c(S(=O)(=O)CCC)c2c(C)cccn2c1C(=O)N/N=C/c1cc(O)cc(O)c1 | 0 | 10 | 58 | 11 | 17 | 53*
Cc1cc(C)nc(NC(=NCCc2c[nH]c3ccccc23)NC(=O)Nc2ccccc2)n1 | -9 | -4 | -7 | 42 | 12 | 52*
O=C(CC1C[C@H](C(=O)N2CCOCC2)[C@@]2(CCC3CCCC3)c3[nH]c4ccccc4c3CCN2C1=O)NCc1cccc(C(F)(F)F)c1 (stereo partly drawn) | -35 | 13 | 52 | 35 | 1 | 90*
Cc1ccccc1C(=O)N1CCC(C(=O)Nc2ccc(S(=O)(=O)N3C(C)CCCC3C)cc2)CC1 (stereo not drawn) | -11 | 6 | 7 | 2 | 14 | 78*
CCOc1ccc(OCC(=O)NCCS(=O)(=O)N2CCN(c3ccccc3)CC2)cc1 | 10 | 6 | . | -51 | 0 | 0
OC(c1ccc(F)c(F)c1)c1nc(-c2csc3ccccc23)cs1 (stereo not drawn) | -12 | -57 | . | 19 | . | -11
O=C1N(c2ccccc2)C[C@@H]2C[C@@H](c3cc4ccccc4o3)N3CCC[C@@]123 | -66* | -8 | 40 | 87* | 90* | 105*
Fc1ccc(-c2nc3c4ccccc4ccn3c2CC2CCCCC2)cc1 | -1 | -128 | . | 35 | . | -46
COc1ccc(NC(=O)/C(Cl)=C(/Cl)S(=O)(=O)Cc2ccc(C)cc2)cn1 | -71* | 96* | 94* | 87* | 87* | 105*
CN(C(=O)c1cc(S(=O)(=O)N2CCCCC2)c[nH]1)C1CCCCC1 | -12 | 19 | . | -3 | 3 | 15
CC(C)C(=O)NC(c1ccc([N+](=O)[O-])cc1)c1c(O)ccc2ccccc12 (stereo not drawn) | -37 | -18 | 1 | 10 | 5 | 52*
CCCCC[C@@H](C)N1C[C@H](COCc2ccccc2)Oc2cc(N3CCC[C@@H]3COC)ccc2S1(=O)=O | . | -177 | . | . | . | .
CCCCNC(=NCc1cccc(C(F)(F)F)c1)Nc1ccccc1 | -8 | -4 | -2 | 11 | 5 | 76*
c1ccc(OCCSc2nnc3sc4ccccc4n23)cc1 | -17 | 11 | 32 | 1 | 70* | 47
CC(C)C[C@H](NC(=O)c1nc[nH]c1C(=O)NC(c1ccccc1)c1ccccc1)C(=O)OC(C)(C)C | -2 | 35 | 9 | 34 | -19 | 84*
S=C1Cc2ccccc2N1 | 18 | 22 | 91* | -7 | -8 | 95*
COc1ccc(Oc2c(OC)cc(NCc3ccc(CN)cc3)c3ncccc23)cc1 | 8 | 3 | . | -3 | -14 | 4
